The record followed here is PubChem BioAssay (NCATS).

Inconclusive results are not listed. Entries that show only a call come without a potency. Active and inactive are the calls of the source. Calls follow the shape of the dose curve; as a rule, active = well fitted inhibition curve with a large enough effect; inconclusive = small, poorly fitted or top-dose-only effect; inactive = flat fitted curve, though single readings scatter.

In the assay the target is Calcium and integrin-binding protein 1 (Homo sapiens) (UniProt Q99828). The assay is described as follows: Primary qHTS for Identification of Calcium Integrin Binding Protein 1 (CIB1) Competitor (AID 1508620). Also: top concentration of the series differs between compounds. Particulars: CIB1-GST / FITC-alphaIIb peptide fluorescence polarization; series mostly up to 57.7 µM. Summed up: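 Fluorescence polarization competition: GST-tagged CIB1 (1 uM final) preincubated with compound 15 min at room temperature, then FITC-labelled alphaIIb peptide (100 nM final) added. After 15 min at room temperature, polarization read at Ex 480/Em 540.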
Sequence of Calcium and integrin-binding protein 1 (Homo sapiens) (Q99828 whole entry, looked up): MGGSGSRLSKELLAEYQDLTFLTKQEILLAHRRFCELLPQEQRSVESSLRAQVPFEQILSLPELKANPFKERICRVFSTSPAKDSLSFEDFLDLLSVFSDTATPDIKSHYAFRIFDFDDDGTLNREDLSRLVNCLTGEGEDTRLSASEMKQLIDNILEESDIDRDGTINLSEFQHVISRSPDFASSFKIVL
(Quantitative high-throughput screening tests each substance at several concentrations.)
On to `COc1c2c(c(C)c3c1C(=O)OC3)OC1(C)CC(O)C3(O)C(C)(C)OC(=O)CCC3(C)C1C2` (stereo unspecified), for which the Potency entry is “inactive”. As for `C=C(C)[C@@H](C)[C@H]1O[C@]23C[C@]4(CO2)C(CCC2[C@@]5(C)CC[C@H](O[C@@H]6OC[C@H](O)[C@H](O[C@@H]7O[C@H](CO)[C@@H](O)[C@H](O)[C@H]7O)[C@H]6O[C@@H]6O[C@@H](CO)[C@H](O)[C@H]6O)C(C)(C)C5CC[C@]24C)C3[C@@](C)(O)[C@@H]1OC(C)=O` (stereo partly specified), the Potency entry was “inactive”. In the case of `C/C=C(\C)C(=O)OC[C@H]1O[C@H](O[C@H]2O[C@H](CO)[C@@H](OC(=O)/C(C)=C/C)[C@H](O)[C@H]2O[C@@H]2O[C@H](CO)[C@@H](O)[C@H](O)[C@H]2O)[C@H](O[C@@H]2O[C@H](CO)[C@@H](O)[C@H](O)[C@H]2O)[C@@H](O)[C@@H]1O`, the Potency entry is “inactive”. The same measure, in the same setting: as for `C[C@]12CC[C@@H]3c4ccc(O[C@@H]5O[C@H](C(=O)O)[C@@H](O)[C@H](O)[C@H]5O)cc4CC[C@H]3[C@@H]1CCC2=O`, the entry is “inactive”; as for `CC1CCC2(C(=O)OC3OC(CO)C(O)C(O)C3O)CCC3(C)C(=CCC4C5(C)CC(O)C(O)C(C)(C(=O)O)C5CCC43C)C2C1(C)O` (stereo unspecified), “inactive”; as for `CC(C)c1nc(N(C)S(C)(=O)=O)nc(-c2ccc(F)cc2)c1/C=C/[C@@H](O)C[C@@H](O)CC(=O)O`, “inactive”. Still for that read-out and setting: in the case of `CCCOc1ccn2c(C(C)=O)cc(-c3ccccc3S(C)(=O)=O)c2c1` it was “inactive”; in that of `c1ccc(C(OC2CCN(CCCc3nn[nH]n3)CC2)c2ccccc2)cc1`, “inactive”; in that of `C[C@@H]1C(=O)O[C@H]2[C@H]1CC[C@@]1(C)C(=O)C=C[C@](C)(O)[C@H]21`, “inactive”. As for `C[C@@H]1O[C@@H](O[C@H]2[C@H](O[C@H]3[C@H](O[C@H]4CC[C@@]5(CO)C(CC[C@]6(C)C5CC=C5C7CC(C)(C)C[C@@H](O)[C@]7(C)CC[C@]56C)C4(C)C)O[C@H](C(=O)O)[C@@H](O)[C@@H]3O)OC[C@@H](O)[C@@H]2O)[C@H](O)[C@H](O)[C@H]1O` (stereo partly specified), the Potency entry was “inactive”. `Cc1nc2c(-c3cnc(N)nc3)nc(N3CCOCC3)nc2n1C(C)C`: the Potency entry is “inactive”.

In the case of `CC1CCC23COC(=O)C2=CC(O)CC3C1(C)CCC1=CC(=O)OC1O` (stereo unspecified), the Potency entry was “inactive”. `CCn1c2ccccc2c2cc(CNC)ccc21`: the Potency entry was “inactive”. As for `C[C@@H]1O[C@@H](O[C@H]2[C@H](OC(=O)[C@]34CCC(C)(C)C[C@H]3C3=CCC5[C@@]6(C)CC[C@H](O[C@@H]7O[C@H](CO[C@@H]8OC[C@H](O)[C@H](O)[C@H]8O)[C@@H](O)[C@H](O)[C@H]7O)C(C)(C)C6CC[C@@]5(C)[C@]3(C)C[C@H]4O)OC[C@@H](O)[C@@H]2O)[C@H](O)[C@H](O)[C@H]1O[C@@H]1OC[C@H](O)[C@H](O[C@@H]2OC[C@@H](O)[C@H](O)[C@H]2O)[C@H]1O` (stereo partly specified), the activity change, negative = inhibition is 0.282% [at 12.4 µM] (inactive).

On to `C=C1C(=O)OC2/C=C(\C)CC/C=C(\C(=O)O)CC/C=C(\C)CCC12` (stereo unspecified), for which the Potency result is “inactive”. Take `O=C(O[C@@H]1O[C@H](CO)[C@@H](O)[C@H](O)[C@H]1O)c1c(O)cc(O)cc1/C=C/c1ccccc1`: the Potency result was “inactive”.

With `COc1cc([C@H]2OC[C@@H]3[C@@H](c4ccc(O[C@@H]5O[C@H](CO)[C@@H](O)[C@H](O)[C@H]5O)c(OC)c4)OC[C@]23O)ccc1O`, the Potency entry was “inactive”. The same measure, in the same setting: in the case of `CC(=O)OC[C@@]12[C@H](O)C[C@]3(C)C(=CCC4[C@@]5(C)CC[C@H](O[C@@H]6O[C@H](C(=O)O)[C@@H](O[C@@H]7O[C@H](CO)[C@@H](O)[C@H](O)[C@H]7O)[C@H](O)[C@H]6O[C@@H]6O[C@H](CO)[C@@H](O)[C@H](O)[C@H]6O)[C@](C)(CO)C5CC[C@]43C)[C@@H]1CC(C)(C)[C@@H](OC(C)=O)[C@@H]2O` (stereo partly specified) it was “inactive”. Regarding `C[C@@H]1O[C@@H](O[C@H]2[C@H](O)[C@@H](O)[C@H](OC[C@H]3O[C@@H](OC(=O)[C@]45CCC(C)(C)C[C@H]4C4=CCC6[C@@]7(C)C[C@H](O)[C@H](O[C@@H]8O[C@H](CO)[C@@H](O)[C@H](O)[C@H]8O)[C@@](C)(C(=O)O)C7CC[C@@]6(C)[C@]4(C)CC5)[C@H](O[C@@H]4O[C@H](CO)[C@@H](O)[C@H](O)[C@H]4O)[C@@H](O)[C@@H]3O)O[C@@H]2CO)[C@H](O)[C@H](O)[C@H]1O` (stereo partly specified), the activity change, negative = inhibition was 0.065% [at 12.4 µM] (inactive). Regarding `CCOc1ccc(-c2ccc(Cn3c(CC(C)(C)C(=O)O)c(SC(C)(C)C)c4cc(OCc5ccc(C)cn5)ccc43)cc2)cn1`, the Potency result is “inactive”. `C/C=C(\C)C(=O)O[C@@H](C)[C@H]1CC[C@]2(O)C3CCC4C[C@@H](OC5CC(OC)C(OC6CC(OC)C(OC7CC(OC)C(OC8OC(C)C(OC9OC(CO)C(O)C(O)C9O)C(OC)C8O)C(C)O7)C(C)O6)C(C)O5)CC[C@]4(C)C3[C@H](O)[C@@H](O)[C@]12C` (stereo partly specified): the activity change, negative = inhibition was -0.005% [at 12.4 µM] (inactive). As to `CC1=CC(=O)CC(C)(CO[C@@H]2O[C@H](CO)[C@@H](O)[C@H](O)[C@H]2O)C1(O)/C=C/C(C)=C/C(=O)O` (stereo partly specified), the Potency result is “inactive”. On to `COC(=O)C1=COC(O[C@@H]2O[C@H](CO)[C@@H](O)[C@H](O)[C@H]2O)/C(=C\COC(=O)c2ccc(OC3OC(CO)C(O)C(O)C3O)c(OC)c2)C1CC(=O)OCCc1ccc(O)cc1` (stereo partly specified), for which the Potency result is “inactive”. As for `CC(C)C1(O[C@@H]2O[C@H](CO)[C@@H](O)[C@H](O)[C@H]2O)CC=C(CO)CC1` (stereo partly specified), the Potency result was “inactive”.

As for `COC1=CC(=O)C[C@@H](C)[C@]12Oc1cc(OC)cc(OC)c1C2=O`, the Potency result was “inactive”.

For `COc1cc(/C=C/C(=O)OC2[C@H](O)CC(O)(C(=O)O)C[C@H]2O)ccc1O` (stereo partly specified), the Potency result was “inactive”. Same read-out and setting: as for `CC1=C2C(=O)C=C(CO)[C@@H]2[C@H]2OC(=O)[C@H](C)[C@@H]2[C@@H](O)C1`, the entry is “inactive”; as for `CC1CCC2C(C)(C)C(O)CCC2(C)C12Cc1c(O)cc3c(c1O2)C(N)=NC3` (stereo unspecified), “inactive”.

`CCC(C)(O)C(O)C(=O)OCc1ccc(O[C@@H]2O[C@H](CO)[C@@H](O)[C@H](O)[C@H]2O)cc1` (stereo partly specified): the Potency result was “inactive”. Consider `C=C[C@H]1[C@H](O[C@@H]2O[C@H](CO)[C@@H](O)[C@H](O)[C@H]2O)OC=C2C(=O)OCC[C@]21O`, for which the Potency result is “inactive”. For the compound `O=C(O)c1n[nH]c2c1C[C@H]1C[C@@H]21`, the Potency result was “inactive”.
